From PubChem BioAssay AID720524 (National Center for Advancing Translational Sciences (NCATS), 2013)
About 1,000 (71%) of roughly 1,400 compounds were called active. Roughly 12% stayed inconclusive and do not appear here. Calls follow the shape of the dose curve; as a rule, active = well fitted inhibition curve with a large enough effect; inconclusive = small, poorly fitted or top-dose-only effect; inactive = no such curve, though single readings can be large or run the other way. So high a share suggests a set chosen from earlier hits. The list is a sample of the results. Some compounds were tested as several samples or in several runs, with calls that do not always agree.

Test: Nrf2 qHTS screen for inhibitors: Nrf2 A549 ARE-Fluc Confirmation Assay for Hit Validation; also: nearly all actives have a fitted effect of over 65% in size
Conditions: A549 ARE-firefly luciferase reporter, luminescence; series mostly up to 46.1 µM
Description: Nrf2 is a transcription factor that maintains cellular redox homoestasis and protects cells from xenobiotics. Nrf2 binds to the antioxidant response element (ARE) to induce gene expression of a broad spectrum of genes that encode for antioxidants. […] Finding a small molecule that act as an inhibitor of Nrf2 function would represent a novel therapeutic target that could lead to improvement in survival of patients undergoing chemo- and/or radio- therapy.
In collaboration with the Biswal laboratory, a cell based, luminescence assay (BugLite) was developed to detect the Nrf2 activity using the A549 ARE_Fluc cells (AID 493153). This assay was coupled with a fluorescence based (CellTiter Fluor) cytotoxicity assay to identify and exclude toxic compounds. This coupled assay was used to evaluate selected compounds for hit validation. The data herein is the result of the BugLite assay where decrease in luminescence signal = inhibition of Nrf2 activation. Inhibition is the desired outcome for this assay.
NIH Chemical Genomics Center [NCGC]
NIH Molecular Libraries Probe Centers Network [MLPCN]
Assay Submitter (PI): Shyam Biswal, Johns Hopkins University
[1] Shibata T., et al., Genetic alteration of Keap1 confers constitutive Nrf2 activation and resistance to chemotherapy in gallbladder cancer. Gastroenterology, 2008.
[2] Sjoblom T., et al., The consensus coding sequences of human breast and colorectal cancers. Science, 2006.
Five uL of cell suspension was dispensed into 1536-well white TC-treated plate using the Kalypsys dispenser to achieve a density of 5000 cells/well in all columns except column 1. The plates were incubated at 37deg C at 5% CO2 for 2 hours before 23 nL of compounds were added with the Kalypsys pin tool equipped with a 1,536-pin array. The control compounds Budesonide and Staurosporine were added at a concentration of 2mM. Budesonide was also added as a 1:10 titration, starting at 200uM, to achieve the dose-response control signal. The plates were incubated for 18-24 hour at 37deg C, 5% CO2 followed by a 5ul addition of 5% FBS OPTI-MEM growing media in column 1 as negative control. One microliter of 5x CellTiter Fluor (Promega) was added to each well and the assay plates were incubated at 37deg C, 5% CO2 for 30 minutes. The fluorescence signal was read using the PerkinElmer ViewLux plate reader (Ex = 405 nm /Em = 525 nm) for a 3 second exposure. After the signal was taken, 3 uL of 3x BugLite was dispensed into all wells. The plates were then incubated at room temperature for 15 minutes. A second ViewLux read (40 sec exposure) was performed to detect the luminescence signal. Cytotoxicity was assessed through the first fluorescent read while biochemical activity against Nrf2 was measured in the luminescent read. The data was normalized to the positive and negative controls.
Potency is read from the fitted curve at half-maximal effect.

Potency, active:
Cc1ccc(S(=O)(=O)N2C[C@@H]3CCCC[C@@H]3[C@@H](C)[C@H]2c2cn(Cc3ccccc3)c3ccc(F)cc23)cc1 5.17 µM
COc1ccc(CC(=O)Nc2nc(-c3ccc(F)c(F)c3)cs2)cc1OC 5.8 µM
CC(C)Cn1c(N)c(C(=O)COC(=O)CN2C(=O)C3CC=CCC3C2=O)c(=O)n(C)c1=O (stereo unspecified) 5.8 µM
CC(=O)N1c2ccc(S(=O)(=O)N3CCCC(C(=O)NCc4ccc(Cl)cc4)C3)cc2CC1C (stereo unspecified) 7.31 µM
OCCCNc1nccc(-c2cc(Nc3cccc(Cl)c3)ncn2)n1 1.46 µM
CC1(C)CC(N2CCN(C(c3ccccc3)c3ccccc3)CC2)=CC(=[N+]2CCCCC2)C1 4.61 µM
CN(Cc1cccnc1)C(=O)c1cc(COc2ccc3ncccc3c2)on1 5.8 µM
COc1ccc(CCNC(=O)c2ccc(CS(=O)(=O)c3ccc(Br)cc3)o2)cc1OC 14.6 µM
CC(C)(C)c1ccc(Oc2ccc(N)cc2)cc1 5.17 µM
CC(=NNC(=S)N1CCCCCC1)c1ccccn1 2.59 µM
CCCCCCCCn1c2c(c(=N)c3c1CCC3)CCCC2 6.51 µM
CC(=O)N1CCCc2cc(S(=O)(=O)N3CCCC(C(=O)N4CCN(c5cccc(Cl)c5)CC4)C3)ccc21 (stereo unspecified) 7.31 µM
O=C(CSc1nnc2c(n1)[nH]c1ccccc12)NC1CCCCC1 2.31 µM
c1ccc(C(=NNc2nc3ccccc3s2)c2ccccn2)cc1 11.6 µM
CCCOc1ccc(Cc2c(Cl)nc(SC)nc2NC)cc1 6.51 µM
Cc1cccc(N2CCN(C(=O)CCS(=O)(=O)c3ccc4c(c3)NC(=O)C(C)S4)CC2)c1C (stereo unspecified) 18.4 µM
Cc1csc[n+]1CCC1CCCCC1 9.2 µM
COc1ccc(OC)c(Cc2cnc3nc(N)nc(N)c3c2C)c1 9.2 µM
Brc1c(CSc2nncc3ccccc23)nc2ccccn12 6.51 µM
COc1cccc(-c2nnc(NC(=O)c3ccc(S(=O)(=O)N(CC(C)C)CC(C)C)cc3)o2)c1 2.59 µM
CCOC(=O)c1cnc(-n2nc(C)cc2C)nc1NNc1cc(C)nc(-c2ccccc2)n1 5.17 µM
Cn1nccc1C(=O)NC1CCCc2c1cnn2-c1ccc(F)cc1F (stereo unspecified) 2.59 µM
O=C(CN1C(=O)c2ccccc2S1(=O)=O)N1CCc2ccccc21 3.66 µM
C[n+]1ccc(/C=C/c2c[nH]c3ccccc23)cc1 1.46 µM
CC(=O)Nc1ccc(Nc2c3ccccc3nc3ccccc23)cc1 1.64 µM
CCNS(=O)(=O)c1ccc(CCC(=O)N2CCN(c3cc(Cl)ccc3C)CC2)cc1 23.1 µM
CC(C)(C)n1ncc2c(=O)n(Cc3ccc(C(=O)c4ccccc4)cc3)cnc21 1.3 µM
O=C(CCC(=O)N1CCN(S(=O)(=O)c2ccc(Cl)cc2)CC1)NCc1cccc(C(F)(F)F)c1 8.2 µM
COc1ccc(C(=O)C[n+]2ccc(N)c(C)c2C)cc1 6.51 µM
Cc1c(Cl)cccc1NC(=O)Cn1cc(C(=O)c2cccs2)c2ccccc21 5.8 µM
CC(=O)N1c2ccc(S(=O)(=O)N3CCCC(C(=O)Nc4cccc(Cl)c4)C3)cc2CC1C (stereo unspecified) 11.6 µM
Cc1ccc(NC(=O)C2CC(=O)N(c3ccc4c(c3)OCCO4)C2)cc1S(=O)(=O)N1CCCCCC1 (stereo unspecified) 20.6 µM
N#CC(C#N)=CN=c1ccn(Cc2ccc(Cl)cc2Cl)cc1 4.11 µM
O=C1C=C(c2ccnc3cc(Cl)ccc23)C[C@@H](c2ccc3c(c2)OCO3)C1 7.31 µM
CCCOc1ccc(C(=O)Nc2ccc3oc(-c4cccc(Cl)c4Cl)nc3c2)cc1 16.4 µM
O/N=C(\C[n+]1ccccc1)c1ccc(Br)cc1 6.51 µM
CC1(C)O[C@@H]2CC3C4C[C@H](F)C5=CC(=O)C=CC5(C)C4C(O)CC3(C)[C@]2(C(=O)CO)O1 (stereo partly specified) 0.0082 µM
CCC(C)N1C(=O)S/C(=C/c2ccc(Sc3nc4ccccc4[nH]3)o2)C1=O (stereo unspecified) 20.6 µM
COc1ccc(CCNc2cc(N3CCN(C(=O)c4ccccc4OC)CC3)ccc2[N+](=O)[O-])cc1OC 4.11 µM
O=C(Nc1ccncc1)c1c(F)cccc1F 10.3 µM
Cc1oc2c(F)c(F)c(F)c(F)c2c1S(=O)(=O)Nc1cccc(C(F)(F)F)c1 14.6 µM
CCCCNc1nc2c(c(=O)n(C)c(=O)n2C)n1Cc1cccc(OC)c1 9.2 µM
O=C(Nc1ccc(Br)cn1)C1CCN(S(=O)(=O)c2cccs2)CC1 5.8 µM
Cc1ccc(S(=O)(=O)N2CCN(c3ncnc4ccccc34)CC2)cc1 7.31 µM
O=C(CC(O)(C(F)(F)F)C(F)(F)F)Nc1ccc(Cl)c(Cl)c1 2.59 µM
CCC(C)(C)c1ccc(Oc2ccc(NC(=O)COC(=O)C3=COCCO3)cc2)cc1 10.3 µM

Potency, inactive:
O=c1[nH]c(SCc2cccc(F)c2)nc2ccccc12
CC1CCN(S(=O)(=O)c2ccc(NC(=O)C3CC(=O)N(c4ccccc4)C3)cc2)CC1 (stereo unspecified)
CCCN(c1ccc(C(C)C)cc1)S(=O)(=O)c1c(C)[nH]c(=O)[nH]c1=O
COCCn1c(SCC(=O)Nc2ccccc2F)nc2c(c1=O)SCC2
Cc1ccc(NS(=O)(=O)c2cccs2)cc1S(=O)(=O)N1CCCCCC1
